Results published in PubChem BioAssay.

Biological target: Tumor necrosis factor receptor superfamily member 10B (Homo sapiens) (UniProt O14763)
Assay: viability loss of caspase-8 NB7 cells with TRAIL – with/without TRAIL, luminescence panel, confirmation (AID 651596)
Conditions: NB7 neuroblastoma + caspase-8, TRAIL sensitization, NB7 Caspase-8, with TRAIL, mean of runs, at 10 µM, stronger effect = higher value

Sequence of Tumor necrosis factor receptor superfamily member 10B (Homo sapiens) (O14763 whole entry, looked up): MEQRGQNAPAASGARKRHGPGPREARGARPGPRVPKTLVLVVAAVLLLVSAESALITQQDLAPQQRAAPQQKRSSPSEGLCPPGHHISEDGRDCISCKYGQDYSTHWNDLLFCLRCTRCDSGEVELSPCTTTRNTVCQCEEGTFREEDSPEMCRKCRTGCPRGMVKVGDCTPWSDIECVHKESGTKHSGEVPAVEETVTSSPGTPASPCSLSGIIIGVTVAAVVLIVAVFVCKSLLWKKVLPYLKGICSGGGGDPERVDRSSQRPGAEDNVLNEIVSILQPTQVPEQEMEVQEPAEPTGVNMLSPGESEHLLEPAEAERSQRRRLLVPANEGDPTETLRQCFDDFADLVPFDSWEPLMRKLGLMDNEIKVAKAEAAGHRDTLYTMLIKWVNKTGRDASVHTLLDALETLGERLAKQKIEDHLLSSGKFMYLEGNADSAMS

Compared with `COc1ccc(OCC(=O)N/N=C/C=C/c2ccccc2)cc1`, `COc1ccc(-c2cc(C(=O)N/N=C/c3cccnc3)c3ccccc3n2)cc1` is lower in activity: 59.4% for the first, 45.5% for the second.

Going from `CCOC(=O)C(=C1Nc2ccccc2N1)n1c(-c2cccnc2)nc2ccccc21` to `O=C1Cc2c(-c3ccccc3)cc(-c3cccc(Cl)c3)nc2-c2ccccc2N1`, the activity falls from 55.9% to 52.9%.

First: O=C(Oc1c(CN2CCOCC2)cc(Cl)c2cccnc12)c1cccs1
Second: Cc1cccc(CC(=O)Nc2cc(C)c3c(=O)oc4ccccc4c3n2)c1
The activity of the first is lower: 53.1% for the first, 67.3% for the second.

Going from `COc1ccc(-c2nc(-c3ccc(NC(=O)c4ccncc4)cc3)no2)cc1OC` to `O=C(Nc1ccc2ccccc2c1)c1ccc(Cl)cc1`, the activity falls from 70.5% to 63.1%.

First: CC1(C)N=C(N)N=C(N)N1c1ccc(CCCCc2ccccc2)cc1
Second: Cc1nn(-c2ccccc2)c2nc(N)c(C#N)c(-c3ccc(F)cc3)c12
The activity of the first is lower: 53.6% for the first, 61.9% for the second.

Going from `C=Cc1ccc(Cn2c(C)c(C(=O)NCc3cccc(C(F)(F)F)c3)sc2=O)cc1` to `CCOc1ccc2nc(NC(=O)c3cccc(-c4cc5ccccc5oc4=O)c3)sc2c1`, the activity falls from 60.2% to 56.2%.

First: Cc1nc2cc(NC(=O)c3ccco3)ccc2n1C
Second: O=C(NC1=NCCS1)c1cc2ccccc2o1
The activity of the first is lower: 47.6% for the first, 56.6% for the second.

First: CCSc1ccc(-c2ccc(C)cc2)nn1
Second: Cc1ccc(-n2nnc(-c3cccnc3Cl)n2)cc1
The activity of the first is higher: 59.6% for the first, 56.4% for the second.

First: COc1ccc(NS(=O)(=O)c2cccc(C(=O)N/N=C/c3c(F)c(F)c(F)c(F)c3F)c2)cc1
Second: O=C(Nc1ccc(C(=O)O)cc1)/C(=C\C=C\c1ccccc1)NC(=O)c1ccccc1Cl
The activity of the first is higher: 77.2% for the first, 63.6% for the second.

Compared with `CC(C)C(=O)Nc1ccc(NC(=O)c2ccccn2)cn1`, `CCN(CC)c1ccc(NC(=O)Nc2ccccc2)cc1` is lower in activity: 53.6% for the first, 52% for the second.

For `Cc1nc(Cl)c2oc3ccccc3c2n1`, the activity was 84%.
